Screening data (PubChem)
Many of the other results were omitted from the sample, so hits are more common in it than they were.
IDE exosite inh – exo-site inhibitors of human IDE, primary screen, biochemical, fluorescence anisotropy, probe displacement. Insulin-degrading enzyme (Homo sapiens), P14735. purified IDE, FL-6b probe fluorescence polarization; active compounds read low. z-score at 20 µM. 17,000 tested, 6.3% active. AID 1259349, 2017;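 active = z-score of -3 or lower, meaning strong loss of probe binding signal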;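 note: His-tagged human IDE residues 42-1019 made in E. coli with 30 nM FL-6b probe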
* hit, by the source's call.

SMILES	IDE exosite inh
O=C(C1CCOCC1)N1CC(=O)N2[C@@H](CO)[C@@H](c3ccc(C#Cc4cccc(F)c4)cc3)[C@@H]2C1	-4.8*
Cc1ccccc1S(=O)(=O)N1[C@@H](C#N)[C@H](c2ccc(-c3ccccc3)cc2)[C@@H]1CO	0.79
CCC(=O)N1[C@H](CO)[C@H](c2ccccc2)C12CN(C(=O)c1ccncc1)C2	0.46
CCCC(=O)N1CCC2(CC1)CN(C(=O)Cc1ccccn1)[C@H](CO)c1[nH]c3cc(OC)ccc3c12	-0.55
CCCNC(=O)N1[C@@H](C#N)[C@H](c2ccccc2)[C@@H]1CO	3.5
COc1cccc(C(=O)Nc2ccc3c(c2)C(=O)N(C)[C@@H]2CC[C@H](CC(=O)N[C@@H](C)c4ccccc4)O[C@@H]2CO3)c1	-1.3
Cc1cccc(-c2ccc([C@@H]3[C@@H](CO)N4C(=O)CN(C(=O)c5cccnc5)C[C@H]34)cc2)c1	-4.2*
COCC#Cc1ccc([C@@H]2[C@@H](CO)N3C(=O)CN(C(=O)Nc4ccc(F)cc4)C[C@H]23)cc1	3.7
O=C(C1CC1)N1CCCCN2[C@H](CO)[C@H](c3ccc(-c4cccc(F)c4)cc3)[C@@H]2C1	-0.92
O=S(=O)(c1ccccc1)N1CCCCN2[C@@H](CO)[C@H](c3ccc(C#Cc4ccccc4)cc3)[C@@H]2C1	3.8
CO[C@@H]1CN(C)C(=O)c2cc(NC(=O)Nc3cccc(Cl)c3)ccc2OC[C@H](C)N(C(=O)Nc2c(C)noc2C)C[C@@H]1C	0.72
N#C[C@H]1[C@@H](c2ccc(C#CCC3CCCC3)cc2)[C@@H](CO)N1C(=O)c1ccccn1	3.7
Cc1ccccc1-c1ccc(C2[C@@H]3CN(C(=O)Nc4ccc(F)cc4)C[C@H]2N3)cc1 (stereo not given in full)	-11*
COc1cccc(-c2ccc([C@@H]3[C@@H](CO)N(C(=O)Cc4ccccc4)[C@H]3C#N)cc2)c1	3.6
O=C(Cc1ccccn1)N1CC(=O)N2[C@H](CO)[C@@H](c3ccc(C#CC4CC4)cc3)[C@@H]2C1	0.65
CN(C)C(=O)c1ccc(-c2ccc([C@@H]3[C@H](CO)N4C(=O)CN(C(=O)C5CCCCC5)C[C@@H]34)cc2)cc1	1.5
C/C=C/c1ccc([C@H]2[C@@H](CO)N3C(=O)CN(C(=O)c4ccncc4)C[C@@H]23)cc1	0.38
COc1ccc(C#Cc2ccc([C@@H]3[C@@H](CO)N4C(=O)CN(C(=O)C5CCOCC5)C[C@H]34)cc2)cc1	1.6
O=C(CN1CCOCC1)N1CC(=O)N2[C@H](CO)[C@@H](c3ccc(/C=C/c4ccccc4)cc3)[C@H]2C1	-6*
CN1c2ccc(Br)cc2[C@H]2[C@H](CCN2C(=O)CN2CCOCC2)[C@H]1CO	2.6
COc1ccccc1-c1ccccc1[C@@H]1[C@@H](C#N)N(C(=O)C2CCC2)[C@@H]1CO	5.1
CS(=O)(=O)N1[C@H](C#N)[C@@H](c2ccccc2-c2ccccc2F)[C@H]1CO	-0.14
COc1ccc(C#Cc2ccc([C@H]3[C@H](CO)N4CCCCN(S(=O)(=O)c5ccccc5)C[C@@H]34)cc2)cc1	4.7
C[C@@H]1CN([C@H](C)CO)C(=O)Cc2cc(N(C)C)ccc2O[C@H]1CN(C)Cc1ccc(-c2ccccc2)cc1	0.22
OC[C@H]1[C@H](c2ccc(-c3ccccc3)cc2)[C@H]2CN(CCC(F)(F)F)CCCCN21	0.51
SMILES	IDE exosite inh
OC[C@@H]1[C@H](c2ccc(C#Cc3cccnc3)cc2)[C@H]2CN(Cc3ccccc3F)CCCCN12	-1.1
COc1ccc(CNC(=O)C[C@@H]2CC[C@H](NC(=O)CN(C)C)[C@H](CO)O2)cc1	1.8
CCC(=O)N1CC(=O)N2[C@H](C1)[C@@H](c1ccc(-c3cccnc3)cc1)[C@@H]2CO	1.7
C[C@@H]1CN([C@H](C)CO)C(=O)c2cc(N(C)C)ccc2O[C@H]1CN(C)Cc1ccc(Oc2ccccc2)cc1	-0.23
O=C(Nc1cccc(F)c1)N1CC(=O)N2[C@H](CO)[C@@H](c3ccc(-c4ccccc4)cc3)[C@@H]2C1	-2.7
O=C(c1ccccc1)N1CC(=O)N2[C@@H](CO)[C@@H](c3ccc(C#Cc4ccccc4)cc3)[C@@H]2C1	-9.1*
N#C[C@@H]1[C@H](c2ccc(C3=CCCCC3)cc2)[C@H](CO)N1C(=O)c1ccccn1	4.4
Cc1ccccc1-c1ccc([C@H]2[C@@H](CO)N3CCCCN(S(=O)(=O)c4ccc(F)cc4)C[C@H]23)cc1	-0.86
CCN(C[C@H]1[C@@H](c2ccc(-c3ccccc3F)cc2)[C@@H](CO)N1C(C)=O)C(C)=O	4.2
O=C(c1ccc(F)cc1)N1CC(=O)N2[C@H](CO)[C@H](c3ccc(-c4ccccc4)cc3)[C@H]2C1	-0.52
OC[C@H]1[C@@H](c2ccc(-c3ccc(F)cc3)cc2)[C@@H]2CN(Cc3ccncc3)CCCCN12	4.7
COc1ccccc1C#Cc1ccc([C@H]2[C@H]3CN(C(=O)C4CCC4)CCCCN3[C@H]2CO)cc1	-18*
CC(C)CC#Cc1ccc([C@H]2[C@@H](CO)N3C(=O)CN(C(=O)NC(C)C)C[C@@H]23)cc1	0.23
O=C(Nc1ccc2c(c1)[C@H]1C[C@H](CC(=O)N3CCc4ccccc4C3)O[C@H](CO)[C@H]1O2)c1ccc2c(c1)OCO2	0.12
CC(C)C(=O)Nc1ccc2c(c1)C(=O)N(C)[C@H]1CC[C@@H](CC(=O)NCCc3ccccc3)O[C@H]1CO2	-0.18
CN1CCCCN2[C@H](CO)[C@@H](c3ccc(C#Cc4ccccc4F)cc3)[C@H]2C1	-4.7*
COc1ccccc1-c1ccc([C@H]2[C@H]3CN(Cc4ccncc4)CCCCN3[C@H]2CO)cc1	-4.7*
O=C(Nc1ccccc1)N1CC(=O)N2[C@@H](CO)[C@H](c3ccc(C#Cc4cccnc4)cc3)[C@@H]2C1	0.25
Cc1ccc(-c2ccc([C@H]3[C@@H](CO)N4CCCCN(C(=O)Nc5ccccc5)C[C@@H]34)cc2)cc1	0.98
COc1ccc(C#Cc2ccc([C@@H]3[C@@H](CO)N4CCCCN(C(=O)Nc5cccc(F)c5)C[C@H]34)cc2)cc1	0.88
N#C[C@@H]1[C@H](c2ccc(-c3cccc(F)c3)cc2)[C@H](CO)N1S(=O)(=O)c1cccc(F)c1	2.3
CO[C@@H]1CN(C)C(=O)c2cc(NC(=O)c3ccc(Oc4ccccc4)cc3)ccc2OC[C@@H](C)NC[C@H]1C	-14*
CCCNC(=O)N1C[C@H](O)COC[C@@H]2O[C@@H](CC(=O)OC)CC[C@H]21	-0.55
CCC(=O)N1C[C@@H](C)[C@@H](OC)CN(C)C(=O)c2cc(NC(=O)Nc3ccc(Cl)cc3)ccc2OC[C@H]1C	0.77
Cc1ccc(-c2ccc([C@@H]3[C@@H](CO)N4CCCCN(C(=O)c5ccncc5)C[C@@H]34)cc2)cc1	2.7
OC[C@H]1[C@H](c2ccc(/C=C/c3ccccc3)cc2)[C@@H]2CN(Cc3cccnc3)CCCCN12	-2.4
C[C@H](NC(=O)C[C@@H]1C[C@H]2c3cc(NS(=O)(=O)c4ccc(F)cc4)ccc3O[C@H]2[C@@H](CO)O1)c1ccccc1	-1.8
COc1ccc2c3c([nH]c2c1)[C@H](CO)N(C(=O)CN1CCOCC1)CC31CCN(CC2CCCC2)CC1	1.2
OC[C@H]1[C@@H](c2ccc(C#Cc3ccccc3F)cc2)[C@@H]2CN(Cc3cncnc3)CCCCN12	-15*
O=C(CC1CC1)N1CC(=O)N2[C@H](CO)[C@H](c3ccc(C#Cc4ccccc4)cc3)[C@@H]2C1	-10*
